An excerpt weighted towards active compounds, which were near 19% of everything screened.
DT40 TDP1 no CPT: qHTS for Inhibitors of human tyrosyl-DNA phosphodiesterase 1 (TDP1): qHTS in cells in absence of CPT; Potency, µM (doses to about 46.2 µM), for inactives: at the top dose activity change, negative = growth inhibition, usual class: inhibitors; actives 15% (n = 420,000); DT40 Tdp1-/- hTDP1 cells, no CPT, ATP luminescence, 48 h; note: potency is the fitted concentration of half-maximal effect; nearly all actives have a fitted effect of over 55% in size
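Chicken DT40 Tdp1-/- cells complemented with human TDP1, screened without camptothecin (DMSO vehicle only), 400 cells/well. Compounds pin-transferred, cells incubated at 37 °C for at least 48 hr. Growth read as ATP-dependent luminescence (CellTiter-Glo, 30 min at RT).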
DT40 TDP1 CPT: qHTS for Inhibitors of human tyrosyl-DNA phosphodiesterase 1 (TDP1): qHTS in cells in presence of CPT | chicken DT40 Tdp1-/-;hTDP1 cells + 20 nM CPT, ATP luminescence, 48 h | Potency, µM (titrated, usually from 46.2 µM), for the others: at the top dose activity change, negative = growth inhibition, usual class: inhibitors | actives 12% (n = 420,000); note: potency is the fitted concentration of half-maximal effect; nearly all actives have a fitted effect of over 55% in size
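Chicken DT40 Tdp1-/- cells complemented with human TDP1, 400 cells/well, exposed to compounds plus 20 nM camptothecin for at least 48 h at 37 C; viability read as ATP content by CellTiter-Glo luminescence.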
HT1080 IDH1KD tx: qHTS for induction of synthetic lethality in tumor cells producing 2HG: qHTS for the HT-1080-IDH1KD cell line; HT-1080 IDH1 knockdown viability, ATP luminescence, 48 h; Potency, µM (series often up to 46.1 µM), without a hit: at the highest dose activity, negative = toxicity, hits mostly cytotoxic; actives 2% (n = 360,000);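 note: potency is the fitted concentration of half-maximal effect; 0% = DMSO wells and -100% = cell-free medium wells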
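Luminescent ATP read-out (CellTiter-Glo, 10 min at room temperature) after 48 h compound exposure at 37 °C gave viability of IDH1-knockdown HT-1080 cells. Activity was normalised to DMSO and cell-free wells, then fitted as concentration-response curves.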
IL1B secr inh: qHTS for Inhibitors of Inflammasome Signaling: IL-1-beta AlphaLISA Primary Screen | actives 4.7% (n = 360,000) | activity change, % at 57.5 µM | THP-1 LPS/ATP IL-1B secretion, AlphaLISA, 16 h; stronger effect = lower value; in the data active = activity change below about -50%; inconclusive = mostly about -30% to -49%
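THP-1 cells pretreated 1 hr with compounds (up to 57.5 uM final), then stimulated with LPS (250 ng/mL final) plus ATP (1.25 mM final); secreted IL-1B measured by AlphaLISA after 16 hr, decreased signal indicating inhibition.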
HT1080NT lethal: qHTS for induction of synthetic lethality in tumor cells producing 2HG: qHTS for the HT-1080-NT fibrosarcoma cell line; HT-1080-NT fibrosarcoma viability, CellTiter-Glo ATP luminescence, 48 h; Potency, µM (highest dose often 46.1 µM), without a hit: at the highest dose activity, negative = less viability, hits mostly cytotoxic; actives 1.6% (n = 360,000); AID 686970, 2013;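 note: NT is the 2HG producing partner of a matched IDH1 knockdown line; potency is the fitted concentration of half-maximal effect; 0% = DMSO-treated cells and -100% = media-only wells without cells; nearly all actives have a fitted effect of over 55% in size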
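Compounds were tested in concentration-response format on HT-1080-NT cells for 48 hours at 37 degrees C. Cell viability came from CellTiter-Glo luminescence; curves were classified by r2, response magnitude and activity.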
Starred values were filed as active, the others as inactive; ? = inconclusive; nt = not tested or not shown; [ ] = another dose, or the depositor's remark. Unless noted, calls come from the whole dose curve; as a rule, active = well fitted curve in the direction sought with a large enough effect; inconclusive = small, poorly fitted or top-dose-only effect, or another doubt; inactive = no such curve, though single readings can be large; an effect the other way counts as inactive or inconclusive. Unless noted, % is set by controls: 0 for no effect and ±100 for the full control effect.

SMILES	DT40 TDP1 no CPT	DT40 TDP1 CPT	HT1080 IDH1KD tx	IL1B secr inh	HT1080NT lethal
CCOC(=O)c1cnc2c(OC)cccc2c1N1CCN(c2ccccn2)CC1	16µM*	?	-14%	-53*	-14%
CC(=O)OCC=C1CCC2C3CCC4=CC(=O)CCC4(C)C3C(O)CC12C (stereo unspecified)	12µM*	12µM*	-4%	-7	3%
Cc1cccc(CNc2cc(-c3cccc(C#N)c3)ncn2)c1	4.6µM*	21µM*	nt	nt	nt
Cc1cccc(OCCNC(=O)c2cccc(Oc3ccc(C(F)(F)F)cc3[N+](=O)[O-])c2)c1	29µM*	23µM*	-8%	15	-4%
O=C(COc1ccccc1)N1CCN(C(=O)c2ccccc2F)CC1	-10%	8%	25%	-15	18%
Nc1ccccc1C(=O)N1CCc2ccccc21	8%	4%	4%	19	3%
Cc1ccc(C(C)(C)C)cc1S(=O)(=O)Nc1cccc(C(=O)N2CCN(c3ccccn3)CC2)c1	16µM*	29µM*	-30%	-9	-23%
O=C(CC12CC3CC(CC(C3)C1)C2)NC(=S)NCc1ccccc1	18µM*	?	14%	-10	11%
O=C1CC(c2cccc([N+](=O)[O-])c2)c2cc3c(cc2N1)CCC3 (stereo unspecified)	26µM*	18µM*	?	53	?
COc1ccccc1-c1cc(C(=O)N/N=C/c2ccoc2)c2ccccc2n1	7.3µM*	?	0%	28	-9%
O=C1COc2ccc(C(=O)CSc3nnc(Cc4cccs4)n3-c3ccc(Cl)cc3)cc2N1	18µM*	18µM*	?	0	9%[9.24 µM]
O=C(CCC1N=C2c3ccccc3N=C(SCc3ccc(F)cc3)N2C1=O)N1CCN(c2ccccc2)CC1 (stereo unspecified)	26µM*	?	nt	nt	nt
COCCn1c(SCC(=O)c2ccc3c(c2)OCCO3)nnc1-c1ccoc1C	10µM*	15µM*	0%	21	3%
Cc1cc(=O)oc2c3c(cc(OCC(=O)N[C@@H](CC(C)C)C(=O)O)c12)OC(C)(C)CC3	-2%	11%	11%	9	10%
CCn1c(=O)cc(SCC(=O)NCc2ccc(C)cc2)c2ccccc21	26µM*	?	?	-17	?
COc1ccc(OC)c(NC(=O)CSc2nc(C)cs2)c1	?	?	2%	0	-2%
CCN(CC(=O)Nc1c(F)cccc1F)C(=O)c1cccc(S(=O)(=O)N2CCN(c3ccccc3)CC2)c1	?	?	1%	-5	-2%
CN(C)CCCNC(=O)/C(=C/c1ccc(-c2ccc([N+](=O)[O-])cc2)o1)NC(=O)c1ccccc1	-24%	?	-9%	-16	-20%
COc1ccc(-c2cc3c(=O)n(CC(=O)NCCCN4CCC(N5CCCCC5)CC4)ncn3n2)cc1	?	15µM*	-1%	-12	-14%
CCOC(=O)C1(CCCc2ccccc2)CCN(C(=O)c2cnn(CC)c2)CC1	18µM*	26µM*	-2%	-24	-8%
COC(=O)c1cc(CNC(=O)c2cccc(N(C)C)c2)cc(NC(=O)c2ccccc2Cl)c1	-12%	0%[9.04 µM]	nt	nt	nt
COc1ccc(CNc2ncncc2-c2cccc(NS(C)(=O)=O)c2)c(OC)c1	6%	-10%	nt	nt	nt
COc1ccc(CC(=O)OCC(=O)NCc2ccco2)cc1OC	-2%	-2%	7%	4	7%
O=C(Nc1ccc(Br)cc1F)c1cc(S(=O)(=O)NC2CCCCC2)ccc1F	21µM*	23µM*	nt	nt	nt
OCc1ccccc1-c1ccc2nccn2c1	-16%	-15%	15%	-7	19%
SMILES	DT40 TDP1 no CPT	DT40 TDP1 CPT	HT1080 IDH1KD tx	IL1B secr inh	HT1080NT lethal
COc1ccc(C(CNC(=O)CCNS(=O)(=O)c2ccccc2)N2CCOCC2)cc1 (stereo unspecified)	-24%	0%	-2%	-17	-1%
CCc1cccc(NS(=O)(=O)c2c(C)nc3sc(CC)nn3c2=O)c1	21µM*	?	1%	23	9%
COc1ccc(NC2CCCN(C(=O)CSc3ccncc3)C2)cc1 (stereo unspecified)	?	-18%	6%	5	4%
CCCCCCCCn1c(=O)c(C(=O)OC)c(N)c2ccccc21	3.3µM*	1.3µM*	16µM*	-95*	21µM*
Oc1cc(-c2nc3ccccc3s2)cc2c1OCCN(Cc1cccn1-c1ncccn1)C2	16µM*	-5%[9.04 µM]	nt	nt	nt
C=CCn1c(=O)c2ccccc2n2c(SCc3nc4ccccc4s3)nnc12	16µM*	?	-6%	7	-4%
Cc1ccc(C)c(-n2nnnc2Sc2nc([N+](=O)[O-])nn2C)c1	?	?	-1%	11	-1%
CC(NC(=O)CCCCCNC(=O)N1CCn2c1nc1ccccc12)c1ccccc1 (stereo unspecified)	-36%	15µM*	-1%	-53*	-8%
COc1ccc(Nc2cc(C)c3c(O)cccc3n2)cc1	10µM*	21µM*	?	?	?
CC(C)NC(=O)c1onc(CSc2cccc(Cl)c2)c1C(=O)O	-17%	-1%	-15%	26	-4%
O=C(CNc1cccc([N+](=O)[O-])c1)NC(=O)NC1CCCCC1	?	15µM*	-5%	-52*	-10%
CCC(C)(C)NC(=O)C(c1ccco1)N(C(=O)c1csnn1)c1cccc(F)c1 (stereo unspecified)	-6%	?	-2%	-4	-10%
COc1ccccc1NC(=O)C1=C(C)Nc2nc3ccccc3n2C1c1cccc(OC)c1OC (stereo unspecified)	?	16µM*	nt	nt	nt
N=C1C(c2ccccc2)=C(O)CN1NC(=O)c1ccc(Cl)cc1	4%	-2%	17%	4	2%
CC(NC(=O)COC(=O)CN1C(=O)NC2(CCCC2)C1=O)c1ccc(F)cc1 (stereo unspecified)	-3%	-4%	0%	11	1%
CCn1c(SCC(=O)Nc2ccccc2)nc2c1c(=O)n(C)c(=O)n2C	-17%	-17%	0%	24	-7%

Compound activity as filed in PubChem.
